# Laboratory results taken from PubChem BioAssay (NCATS).
# Where “and” joins values, the source holds several entries; their conditions need not be identical. Identical values can stand only once. Records with an inconclusive call do not appear. A call without a number means that no potency is given here. Some compounds were tested as several samples or in several runs, with calls that do not always agree. Calls of active or inactive are those of the source. The call rests on the fitted dose curve; in most records, active means well fitted curve in the direction sought with a large enough effect; inconclusive means small, poorly fitted or top-dose-only effect, or another doubt; inactive means no such curve, though single readings can be large; an effect the other way counts as inactive or inconclusive.
# Legend:
# MCC-13 = assay: qHTS assay to identify novel small-molecules to repurpose for Merkel cell carcinoma treatment (AID 1296009); conditions: MCC and control cell lines, CellTiter-Glo viability, 72 h; series mostly up to 46 µM; further: nearly all actives have a fitted effect of over 60% in size
# Summary of the method: (§1)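 Luminescence from CellTiter-Glo, read 10 min after addition at room temperature, reported viability following a 72 hr, 37 degree celsius treatment with NPC or MIPE compounds in titration; values normalized to plate controls.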
# MKL-1 = assay: as above; conditions: MCC and control cell lines, CellTiter-Glo viability, 72 h; series mostly up to 46 µM
# Summary of the method: as §1
# MKL-2 = assay: as above; conditions: MCC and control cell lines, CellTiter-Glo viability, 72 h; series mostly up to 46 µM
# Summary of the method: as §1
# NIH3T3 = assay: as above; conditions: MCC and control cell lines, CellTiter-Glo viability, 72 h; at 44.8 µM (top of the series) unless noted
# Summary of the method: as §1
# UISO = assay: as above; conditions: MCC and control cell lines, CellTiter-Glo viability, 72 h; series mostly up to 46 µM
# Summary of the method: as §1
# WaGa = assay: as above; conditions: MCC and control cell lines, CellTiter-Glo viability, 72 h; series mostly up to 46 µM
# Summary of the method: as §1
# C33A = assay: Primary qHTS to identify gynecologic anti-cancer compounds using libraries of approved drugs and bioactive compounds (AID 1345084); conditions: Gynecologic cancer cell panel viability, ATPlite luminescence, 48 h; series mostly up to 57.5 µM; further: nearly all actives have a fitted effect of over 55% in size
# Summary of the method: (§2)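 Five-point cytotoxicity, 48 h drug exposure at 37 C, 5% CO2, on cells seeded 16 h beforehand. ATP content read by ATPlite luminescence.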
# CAOV3 = assay: as above; conditions: Gynecologic cancer cell panel viability, ATPlite luminescence, 48 h; series mostly up to 57.5 µM
# Summary of the method: as §2
# CASKI = assay: as above; conditions: Gynecologic cancer cell panel viability, ATPlite luminescence, 48 h; series mostly up to 57.5 µM
# Summary of the method: as §2
# MCC-26 = assay: qHTS assay to identify novel small-molecules to repurpose for Merkel cell carcinoma treatment (AID 1296009); conditions: MCC and control cell lines, CellTiter-Glo viability, 72 h; series mostly up to 46 µM; further: nearly all actives have a fitted effect of over 60% in size
# Summary of the method: as §1
# Potency means the concentration at half of the fitted maximal effect.
SMILES,Potency (MCC-13),Potency (MKL-1),Potency (MKL-2),outcome (NIH3T3),Potency (UISO),Potency (WaGa),Potency (C33A),Potency (CAOV3),Potency (CASKI),Potency (MCC-26)
CCOC(=O)c1ccc(OC(=O)CCCCCN=C(N)N)cc1,inactive,inactive,inactive,inactive,inactive,inactive,inactive,inactive,inactive,–
COc1cc(NCc2ccc3nc(N)nc(N)c3c2C)cc(OC)c1OC,inactive,29.6 µM (active),18.7 µM (active),–,–,2.96 µM (active) and 94.4 nM (active),–,inactive,–,inactive
NC(=O)c1ccc2[nH]ccc2c1,inactive,inactive,inactive,–,inactive,inactive,–,–,–,–
O=C(O)c1cn(C2CC2)c2cc(N3CCNCC3)c(F)cc2c1=O,inactive,inactive,inactive,inactive,inactive,inactive,inactive,inactive,inactive,–
CCCCOc1ccc(CC(=O)NO)cc1,inactive,–,–,–,16.8 µM (active),–,–,inactive,inactive,inactive
OCc1ccc(-c2nn(Cc3ccccc3)c3ccccc23)o1,inactive,–,18.7 µM (active),–,11.8 µM (active),–,–,–,–,inactive
NC(=O)c1cccnc1,inactive,inactive,inactive,–,inactive,inactive,inactive,–,inactive,inactive
O=NN(CCCl)C(=O)NC1CCCCC1,inactive,inactive,inactive,inactive,inactive,inactive,inactive,inactive,inactive,–
COc1cccc(N(C)C(=S)Oc2ccc3c(c2)CCCC3)n1,inactive,inactive,inactive,–,inactive,inactive,inactive,inactive,inactive,–
C[C@@H](CN1CC(=O)NC(=O)C1)N1CC(=O)NC(=O)C1,inactive,inactive and 5.9 µM (active),inactive,–,inactive,inactive and 3.72 µM (active),inactive,inactive,inactive,–
C[C@]12C=CC(=O)C=C1CC[C@@H]1[C@@H]2C(=O)C[C@@]2(C)[C@H]1CC[C@]2(O)C(=O)CO,inactive,inactive,inactive,inactive,inactive,inactive,inactive,inactive,inactive,–
Nc1nc(N)nc(-c2cc(Cl)ccc2Cl)n1,inactive,inactive,inactive,–,inactive,inactive,inactive,inactive,inactive,–
COc1cc2c(Nc3ccc(Br)cc3F)ncnc2cc1OCC1CCN(C)CC1,23.5 µM (active) and inactive,inactive,inactive,inactive,20.9 µM (active) and inactive,inactive,inactive and 22.4 µM (active),inactive,inactive,–
Nc1nc(F)nc2c1ncn2[C@@H]1O[C@H](CO)[C@@H](O)[C@@H]1O,2.35 µM (active),16.8 µM (active),–,–,13.3 µM (active) and 935 nM (active),10.6 µM (active) and 935 nM (active),–,inactive,inactive,inactive and 2.09 µM (active)
COc1ccc(-c2ccc3cc(C(=O)O)ccc3c2)cc1C12CC3CC(CC(C3)C1)C2,inactive,inactive,inactive,inactive,inactive,inactive,inactive,inactive,inactive,–
O=C(N[C@H](CO)[C@H](O)c1ccc([N+](=O)[O-])cc1)C(Cl)Cl,inactive,inactive,inactive,–,inactive,inactive,inactive,–,inactive,inactive
CC(C)C1CCC(C(=O)N[C@H](Cc2ccccc2)C(=O)O)CC1 (some centres undefined),inactive,inactive,inactive,–,inactive,inactive,inactive,inactive,inactive,–
CCCCCCNC(=O)n1cc(F)c(=O)[nH]c1=O,inactive,inactive,inactive,–,–,–,inactive,inactive,inactive,inactive
O=C(O)c1cccnc1,inactive,inactive,inactive,–,inactive,inactive,inactive,inactive,inactive,–
CCOC(=O)c1ccc(C#Cc2ccc3c(c2)C(C)(C)CCS3)nc1,inactive,inactive,–,inactive,inactive,inactive,inactive,inactive,inactive,–
CC(C)(C)C(=O)OCOP(=O)(COCCn1cnc2c(N)ncnc21)OCOC(=O)C(C)(C)C,–,–,–,–,–,–,–,12.6 µM (active),inactive,–
Nc1nc(N)c2nc(CNc3ccc(C(=O)NC(CCC(=O)O)C(=O)O)cc3)cnc2n1 (centres undefined),–,inactive,inactive,–,–,–,–,–,–,inactive
O=S(=O)(O)CCS,inactive,inactive,inactive,–,inactive,inactive,inactive,inactive,inactive,–
Oc1c(Cl)cc(Cl)c2cccnc12,inactive,5.31 µM (active),3.76 µM (active),–,13.3 µM (active),11.9 µM (active),–,–,inactive,–
O=C(O)c1ccc(-n2nc(-c3ccccc3O)nc2-c2ccccc2O)cc1,inactive,–,–,–,–,16.8 µM (active),–,inactive,inactive,–
CC(=O)Oc1ccccc1C(=O)Nc1ncc([N+](=O)[O-])s1,inactive,inactive,–,inactive [at 92 µM],–,inactive and 16.8 µM (active),inactive,inactive,inactive,–
Cc1onc(-c2ccccc2Cl)c1C(=O)N[C@@H]1C(=O)N2[C@@H]1SC(C)(C)[C@@H]2C(=O)O,–,–,–,–,–,–,inactive,inactive,inactive,–
CCCCS(=N)(=O)CCC(N)C(=O)O (centres undefined),–,inactive,–,–,inactive,inactive,–,–,–,–
Cc1ncc([N+](=O)[O-])n1CCO,–,–,–,–,–,–,inactive,inactive,inactive,–
CC1(C)[C@H](C(=O)O)N2C(=O)C[C@H]2S1(=O)=O,–,–,–,–,–,–,inactive,inactive,inactive,–
